Most compounds without a hit are left out; they make up all but 5% or so of the library.
SENP8 block-1: SENP8 protease inhibition. purified SENP8, Z-RLRGG-aminoluciferin cleavage, luminescence. inhibition, % at 10 µM. 1.2% of 330,000 active. AID 2540; in the data active means inhibition above about 50%
EBI2 block: EBI2 (human) antagonism. P32249. EBI2 beta-arrestin recruitment, luminescence, 7a,25-OHC stimulated. inhibition, % at 5 µM. 0.81% of 360,000 active. AID 651636; in the data active means inhibition above about 38%;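 further: enzyme fragment complementation signal reports receptor beta-arrestin coupling in cells; 0% = agonist plus DMSO wells and 100% = wells without agonist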
SENP6 inh: SENP6 protease inhibition; Q9GZR1; Recombinant SENP6 catalytic domain, aminoluciferin luminescence; inhibition, % at 10 µM; 1.8% of 330,000 active; AID 2599;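 active means inhibition above about 50% at the single tested dose, limit read from the data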;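 further: plate controls were DMSO wells with enzyme for no effect and DMSO wells lacking enzyme for full effect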
SENP8 block-2: SENP8 (human) protease inhibition. AID 602440. recombinant SENP8, Nedd8 substrate fluorescence. 0.64% of 360,000 active. inhibition, % at 20 µM; in the data active means inhibition mostly above about 40%, no sharp cut-off; inactive means mostly below about 27%
AHR act: activators of human aryl hydrocarbon receptor | 2.5% of 320,000 active | AHR-responsive luciferase reporter cells, luminescence | activation, % at 5 µM | P35869; in the data active means activation above about 47%;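 further: 0% = vehicle wells and 100% = reference agonist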
SENP7 inh: blocks the human protease SENP7; 1.5% of 330,000 active; recombinant SENP7, Z-RLRGG-aminoluciferin luminescence, 40 min; inhibition, % at 5 µM;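 active means inhibition above about 50% at the single test dose, limit read from the data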;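 further: plate controls were DMSO with enzyme for no effect and no enzyme buffer wells for full effect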
Target sequence (Q9BQF6 706-1050 limits assumed): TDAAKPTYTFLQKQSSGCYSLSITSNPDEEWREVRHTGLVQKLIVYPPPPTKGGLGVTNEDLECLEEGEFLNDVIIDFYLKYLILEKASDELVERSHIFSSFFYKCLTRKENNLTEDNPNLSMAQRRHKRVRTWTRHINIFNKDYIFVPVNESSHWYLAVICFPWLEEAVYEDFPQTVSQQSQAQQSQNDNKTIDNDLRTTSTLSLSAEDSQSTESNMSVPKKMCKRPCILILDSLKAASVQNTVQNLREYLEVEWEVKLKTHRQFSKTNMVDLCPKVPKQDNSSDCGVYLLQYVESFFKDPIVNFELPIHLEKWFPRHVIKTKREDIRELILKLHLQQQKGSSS
SENP8 conf: human SENP8 inhibition, confirmed. 40% of 6,200 active. shares compounds with SENP7 inh. inhibition, % at 12.5 µM. Recombinant SENP8, Z-RLRGG-aminoluciferin luminescence, 60 min. AID 488912;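 active means mean inhibition across replicates above about 50%, limit read from the data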
SENP6 confirm: confirmation of human SENP6 protease inhibitors. 58% of 6,200 active. inhibition, % at 12.5 µM. recombinant SENP6, Z-RLRGG-aminoluciferin luminescence. AID 488915. shares compounds with SENP7 inh
SENP7 conf: confirmation of human SENP7 protease inhibitors; recombinant SENP7, Z-RLRGG-aminoluciferin luminescence, 40 min; 69% of 6,200 active; inhibition, % at 12.5 µM; shares compounds with SENP7 inh
Casp3 SENP sel: inhibits human caspase-3 in SENP selectivity test. shares compounds with SENP7 inh. 60% of 6,200 active. inhibition, % at 12.5 µM. AID 488918. purified caspase-3, Z-DEVD-aminoluciferin luminescence, 60 min;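 active means mean inhibition above about 50%, limit read from the data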;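 further: plate controls were enzyme with DMSO for no effect and wells without caspase-3 for full effect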
Target sequence (P42574 28-227 limits assumed): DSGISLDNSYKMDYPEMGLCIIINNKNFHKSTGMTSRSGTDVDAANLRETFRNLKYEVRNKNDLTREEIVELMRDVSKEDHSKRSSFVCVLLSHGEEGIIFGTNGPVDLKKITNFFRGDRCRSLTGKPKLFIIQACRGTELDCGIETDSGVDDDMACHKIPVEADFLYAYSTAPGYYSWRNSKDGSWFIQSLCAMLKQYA
SENP luc ctr: interferes with luciferase luminescence in SENP counter-screen; shares compounds with SENP7 inh; Pre-incubated SENP8/Z-RLRGG-aminoluciferin, luciferase luminescence interference; inhibition, % at 12.5 µM; 39% of 6,200 active; AID 488919;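 active means mean inhibition above about 50% when retested at one dose, limit read from the data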;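 further: plate controls were DMSO wells with completed reaction for no effect and substrate without enzyme for full effect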
* = called active by the depositor.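 How the source made its calls, unless noted: active means mean inhibition above about 50% in the one-dose retest (limit read from the data); inactive means the rest.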

For O=C(Nc1ccc2nsnc2c1)c1ccc2c(c1)OCO2 the results were SENP8 block-1 65*, EBI2 block 5, SENP6 inh 67*, SENP8 block-2 -275, AHR act 30, SENP7 inh 78*, SENP8 conf 37, SENP6 confirm 57*, SENP7 conf 88*, Casp3 SENP sel 80* and SENP luc ctr 46.
`Fc1ccc(OCc2nc3ccccc3s2)cc1` gave SENP8 block-1 90*, EBI2 block -6, SENP6 inh 97*, SENP8 block-2 -27, AHR act 34, SENP7 inh 94*, SENP8 conf 82*, SENP6 confirm 92*, SENP7 conf 102*, Casp3 SENP sel 90* and SENP luc ctr 79*.
`CCOc1ccc(NCC(=O)c2ccc(C)cc2)cc1` gave SENP8 block-1 17, EBI2 block -6, SENP6 inh 23, SENP8 block-2 8, AHR act -2 and SENP7 inh 6.
Screening Cc1cc(NC(=O)CSCC(=O)OCC(=O)c2ccc(Br)cc2)no1 returned EBI2 block -3 and SENP8 block-2 -29.
`COc1ccc(Nc2ncccc2C(=O)O)cc1` gave SENP8 block-1 16, EBI2 block -3, SENP6 inh 57*, SENP8 block-2 23, AHR act 8, SENP7 inh 42, SENP8 conf 38, SENP6 confirm 34, SENP7 conf 76*, Casp3 SENP sel 81* and SENP luc ctr 63*.
`C1=CC(c2cc3ccccc3o2)OC(CCc2ccccc2)C1` (stereo unspecified) gave SENP8 block-1 3, EBI2 block 10, SENP6 inh -7, SENP8 block-2 4, AHR act 6 and SENP7 inh -3.
For Cc1nc(NC(=O)c2ccccc2)sc1-c1csc(NCCc2ccccc2)n1 the results were SENP8 block-1 30, EBI2 block -2, SENP6 inh 63*, SENP8 block-2 -31, AHR act 42, SENP7 inh 57*, SENP8 conf -3, SENP6 confirm -1, SENP7 conf 10, Casp3 SENP sel 46 and SENP luc ctr 12.
Fc1ccc(-c2nnc(-c3ccc(Cl)cc3Cl)o2)cc1 was read as SENP8 block-1 72*, EBI2 block 9, SENP6 inh 74*, SENP8 block-2 7, AHR act -5, SENP7 inh 92*, SENP8 conf 60*, SENP6 confirm 65*, SENP7 conf 86*, Casp3 SENP sel 79* and SENP luc ctr 14.
`N#C/C(=C\C=C\c1ccccc1[N+](=O)[O-])c1nc(-c2ccc3c(c2)OCO3)cs1` gave SENP8 block-1 3, EBI2 block 7, SENP6 inh 3, SENP8 block-2 26, AHR act 23 and SENP7 inh -1.
`COc1ccccc1C(NC(=O)C1CCN(CCOc2ccccc2)CC1)c1ccccn1` (stereo unspecified) gave EBI2 block -13 and SENP8 block-2 12.
For O=C1/C(=C/c2cccs2)Sc2ccccc21 the results were SENP8 block-1 81*, EBI2 block -6, SENP6 inh 86*, SENP8 block-2 -213, AHR act 18, SENP7 inh 93*, SENP8 conf 3, SENP6 confirm 41, SENP7 conf 58*, Casp3 SENP sel 39 and SENP luc ctr 26.
O=C(c1ccccc1)N1CCN(c2ncnc3sc4c(c23)CCC4)CC1 was read as SENP8 block-1 5, EBI2 block 7, SENP6 inh 4, SENP8 block-2 4, AHR act -1 and SENP7 inh 14.
For O=C(COc1ccc(Cl)c2cccnc12)N1CCOCC1 the results were SENP8 block-1 -1, EBI2 block -7, SENP6 inh -10, SENP8 block-2 -476, AHR act 3 and SENP7 inh 2.
For Cc1ccc(S(=O)(=O)N2CCC(C(=O)OCC(=O)NC(C)c3ccc(F)cc3)CC2)cc1C (stereo unspecified) the results were SENP8 block-1 -1, EBI2 block 0, SENP6 inh -1, SENP8 block-2 0, AHR act 0 and SENP7 inh -4.
For O=C(Nc1cccc(C(=O)O)c1)/C(=C\c1ccc2c(c1)OCO2)NC(=O)c1ccccc1Br the results were EBI2 block -3 and SENP8 block-2 -7.
`COc1ccccc1CNC(=O)[C@@H]1CCCN1S(=O)(=O)c1ccc(C)cc1` gave SENP8 block-1 -4, EBI2 block -2, SENP6 inh 0, SENP8 block-2 17, AHR act 0 and SENP7 inh -5.
Cc1ccc(NC2CCCN(C(=O)c3ccc(C)c(N4CCNC4=O)c3)C2)cc1C (stereo unspecified) was read as SENP8 block-1 10, EBI2 block -1, SENP6 inh -3, SENP8 block-2 12, AHR act 2 and SENP7 inh 2.
Screening CCC1CCCCN1C(=O)COc1c(Br)cc(Br)c2cccnc12 (stereo unspecified) returned SENP8 block-1 -11, EBI2 block 13, SENP6 inh -25, SENP8 block-2 -5, AHR act 15 and SENP7 inh 1.
`Cc1cccnc1NC(=S)NC(=O)c1oc2ccccc2c1C` gave SENP8 block-1 18, EBI2 block -5, SENP6 inh 79*, SENP8 block-2 -155, AHR act 24, SENP7 inh 8, SENP8 conf -6, SENP6 confirm -3, SENP7 conf -6, Casp3 SENP sel 4 and SENP luc ctr 5.
Screening O=C(O)c1ccc(N/N=C/c2ccc3c(c2)OCO3)cc1 returned SENP8 block-1 98*, EBI2 block -6, SENP6 inh 97*, SENP8 block-2 -244, AHR act -6, SENP7 inh 100*, SENP8 conf 99*, SENP6 confirm 100*, SENP7 conf 103*, Casp3 SENP sel 98* and SENP luc ctr 98*.
COc1ccc(C(=O)COC(=O)c2ccco2)cc1 was read as SENP8 block-1 50*, EBI2 block -3, SENP6 inh 72*, SENP8 block-2 12, AHR act 1, SENP7 inh 55*, SENP8 conf 62*, SENP6 confirm 62*, SENP7 conf 86*, Casp3 SENP sel 85* and SENP luc ctr 71*.

From PubChem
